Data taken from PubChem BioAssay.
A number with no mark means an inactive call. How the calls were made is not given here.

target: Pantothenate synthetase (Mycobacterium tuberculosis (strain ATCC 25618 / H37Rv)) (UniProt P9WIL5); assay: Recombinant Mtb pantothenate synthetase (PanC) inhibitors, coupled enzyme, confirmatory (AID 375); details: coupled enzyme assay; at 10 µM, hits give high values;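 further: 0% = full reaction with vehicle and 100% = no enzyme background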
Sequence (P9WIL5 whole entry, looked up): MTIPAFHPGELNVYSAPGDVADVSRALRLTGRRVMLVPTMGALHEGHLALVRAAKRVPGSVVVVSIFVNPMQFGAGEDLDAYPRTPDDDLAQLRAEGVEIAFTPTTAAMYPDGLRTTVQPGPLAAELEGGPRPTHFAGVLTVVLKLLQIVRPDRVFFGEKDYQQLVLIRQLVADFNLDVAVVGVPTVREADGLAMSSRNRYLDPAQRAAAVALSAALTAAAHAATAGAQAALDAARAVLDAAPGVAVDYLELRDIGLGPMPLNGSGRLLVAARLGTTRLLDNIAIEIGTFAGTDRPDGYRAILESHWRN

Row | SMILES | inhibition
1 | O=c1ccn(Cc2ccccc2Cl)cc1 | 0%
2 | Cc1ccccc1S(=O)(=O)Cc1ccc(C(=O)NCc2cccnc2)o1 | 0%
3 | CNC(=O)c1ccsc1NC(=O)c1ccccc1 | 4%
4 | COC(=O)C1=C(C)N(Cc2ccco2)C(=O)C1 | 0%
5 | COC(=O)CSc1ncccc1-c1nc2ccccc2[nH]1 | 0%
6 | C/C(N)=C(/C#N)C(=O)COC(=O)COc1ccc(Cl)cc1 | 5%
7 | COc1ccc(C(=O)N2CCOCC2)cc1Br | 6%
8 | O=C(COc1ccc(F)cc1)Nc1ccc(-n2cnnn2)cc1 | 0%
9 | COc1ccc2nc(NC(=O)c3ccoc3C)sc2c1 | 0%
10 | COC(=O)CSC1=C(C#N)C(c2ccccc2)CC(=O)N1 (stereo not given) | 0%
11 | CCc1nnc(NC(=O)CSc2nnc(-c3ccoc3C)n2CC(C)C)s1 | 0%
12 | COc1ccc(OCC(=O)N2CCN(C(=O)COc3ccc(Br)cc3)CC2)cc1 | 0%
13 | Cc1nn(-c2ccc(Cl)cc2)c2sc(C(=O)N3CCN(c4ccccn4)CC3)cc12 | 4%
14 | O=C(CCNS(=O)(=O)c1cccc2nsnc12)Nc1ccc2c(c1)OCCO2 | 0%
15 | Cc1ccc(C(=O)Nc2ccc3c(c2)OCO3)o1 | 0%
16 | O=C(c1cc(-c2cccc(O)c2)on1)N1CCN(C(c2ccccc2)c2ccccc2)CC1 | 8%
17 | C(=N\n1cnnc1)/c1cccnc1 | 0%
18 | Cc1ccc(-n2ncc(C(=O)N3CCc4ccccc4C3)c2NC(=O)c2ccco2)cc1C | 0%
19 | Cc1ccccc1CS(=O)(=O)CCC(=O)N1CCN(c2ccc(N3CCOCC3)nn2)CC1 | 9%
20 | O=C(CSc1nnc(Cn2c(=O)sc3ccccc32)n1-c1ccccc1)NCC1CCCO1 (stereo not given) | 0%

Row | SMILES | inhibition
21 | CN(C)c1nc(Oc2ccc(N)cc2)nc(N(C)C)n1 | 0%
22 | COc1ccccc1N1CCN(C(CNS(=O)(=O)c2cc(F)ccc2F)c2cccnc2)CC1 (stereo not given) | 0%
23 | O=C(O)C1CC=CCC1C(=O)Nc1cccc(C(=O)N2CCCCC2)c1 (stereo not given) | 0%
24 | O=C(CN1CCN(Cc2ccccc2)CC1)Nc1ccc(Cl)cn1 | 3%
25 | CSc1c(C#N)c(N)c(C#N)c2c1COC(C)(C)C2 | 0%
26 | COCCNC(=O)c1ccc(Cl)c(Cl)c1 | 0%
27 | CCOC(=O)c1cccc(NC(=O)CSc2nc3cccnc3n2C)c1 | 0%
28 | COc1ccc(N2CCN(c3oc(COc4ccccc4Cl)nc3C#N)CC2)cc1 | 0%
29 | Cc1[nH]nc2c1C(=O)CC(C)(C)C2 | 0%
30 | COc1ccc(Cn2c(C)nc3c(c2=O)c2nc4ccccc4nc2n3Cc2ccco2)cc1 | 9%
31 | CNC(=O)CSc1nnc(-c2ccc(S(=O)(=O)N3CCCC3)cc2)n1-c1cccc(C)c1C | 0%
32 | CCOc1cc(N2CCOCC2)c(OCC)cc1NC(=O)CSc1cccc[n+]1[O-] | 3%
33 | CCOCCCNC(=O)C1CCN(C(=O)Nc2ccc(Cl)cc2)CC1 | 3%
34 | CC1Oc2ccccc2N(CC(=O)N(Cc2ccccc2)Cc2ccccn2)C1=O (stereo not given) | 4%
35 | CN(C)C(=O)CSc1nnc2sc3ccccc3n12 | 0%
36 | COc1ccc(-c2noc(CCC(=O)NCCCN3CCC(Cc4ccccc4)CC3)n2)cc1 | 0%
37 | CN(C(=O)C1CCCO1)c1nnc(-c2ccncc2)s1 (stereo not given) | 1%
38 | Cn1c2ccccc2c2c(C(=O)NCCCN3CCCC3=O)cn(C3CCCCC3)c(=O)c21 | 8%
39 | CCc1nnc(NC(=O)C2CC(=O)N(Cc3ccco3)C2)s1 (stereo not given) | 0%
40 | Cc1nc(N2CCN(c3ncccn3)CC2)c2oc3ccccc3c2n1 | 2%
